Source: PubChem BioAssay (NCATS)
Results filed as inconclusive are left out. Where a call stands in place of a potency, no number is given. Active and inactive are the calls of the source. The call rests on the fitted dose curve; in most records, active means well fitted cell-killing curve with a large enough effect; inconclusive means small, poorly fitted or top-dose-only effect; inactive means flat fitted curve, though single readings scatter.

Test: qHTS of pediatric cancer cell lines to identify multiple opportunities for drug repurposing: Primary screen for U-2 OS cells (AID 1347096); further: nearly all actives have a fitted effect of over 50% in size
Conditions: U-2 OS viability, CellTiter-Glo luminescence, 48 h; series mostly up to 46 µM
Excerpt: Drug repurposing or repositioning has been offered as a strategy for drug development in oncology programs. This approach has special potential for childhood cancers and other rare or orphan diseases, where the expected return on new drug development has been a disincentive to pharmaceuticals.
In this project we exploit the poly-pharmacology of drugs to discover new indications via phenotypic screening of a panel of 19 well-characterized cell lines derived from solid tumors seen in children and adolescents. The goal is to identify approved drugs with previously unrecognized anticancer properties that has the potential to reveal new mechanisms and biological processes involved in carcinogenesis or drug resistance. We employed a titration-based paradigm (quantitative high-throughput screening or qHTS), where all compounds were tested at multiple concentrations for their effect on cell viability. Concentration-response curves (CRCs) were derived directly from the primary screen, and both potency and efficacy values were used to identify compounds with robust bioactivity profiles. We screened the NIH Chemical Genomics Center (NCGC) Pharmaceutical Collection (NPC) and Mechanism Interrogation Plate (MIPE) small molecule collections of approved and investigational compounds against these cell lines; and measured metabolically active cells after 48 hours of compound treatment as a proxy for cell viability.
Assay Submitter: Nathalia J. Martinez, National Center for Advancing Translational Sciences, National Institutes of Health, Rockville, MD, USA; email: natalia.martinez@nih.gov
[1] Shen, M et al. Quantitative high-throughput phenotypic screening of pediatric cancer cell lines identifies multiple opportunities for drug repurposing. Oncotarget 2017 Dec 19;9(4):4758-4772. PMID 29435139.
The cells were obtained from University of North Carolina (UNC), Pediatric Preclinical Testing Program (PPT), and Coriell Institute (CI).
qHTS cell viability assay:
Cells were assayed in growth media at a density of 500-1,000 cells/well. Five microliters of cells were dispensed into 1,536-well, white, solid-bottom, TC-treated plates (Greiner Bio One) using a multidrop dispenser and incubated at 37 degrees C, 5% CO2, under a humidified atmosphere for 5 hours. Twenty-three nanoliters of compounds and controls (neutral control DMSO or positive control bortezomib at final concentration of 2.3 µM) were subsequently transferred by Kalypsys pintool. For primary screens, the MIPE collection was tested at 11-point dilutions (final concentrations range from 0.78 nM to 46 µM) and the NPC collection at 8-point dilutions (final concentrations range from 0.59 nM to 46 µM). Compounds tested in follow-up screens were assayed at 11-point dilutions. Cells were incubated for 48 hours, followed by addition of 3 µL of CellTiter-Glo (Promega). After a 15 min incubation at room temperature, samples were analyzed for luminescence intensity using a ViewLux High-throughput CCD imager equipped with clear filters.
Potency means the concentration at half of the fitted maximal effect.

Row | Structure (SMILES) | Potency
1 | Nc1nc2ccccc2n1Cc1ccc(F)cc1 | inactive
2 | CCCCCOc1ccccc1/C(=C\SC)n1ccnc1 | inactive
3 | O=C(O)Cn1cnnn1 | inactive
4 | O=c1[nH]c(=O)n([C@H]2O[C@H](CO)[C@@H](O)[C@@H]2O)cc1/C=C\Br | inactive
5 | C[N+]1(C)CCC(OC(=O)C(O)(c2ccccc2)C2CCCC2)C1 (stereo not given) | inactive
6 | CC(=O)OCC(=O)Nc1cc(C#N)cc(NC(=O)COC(C)=O)c1Cl | inactive
7 | CCCCC/C=C\C/C=C\CCCCCCCC(=O)NC(C)c1ccccc1 (stereo not given) | inactive
8 | O=C(O)C1CCC1 | inactive
9 | CCC[C@H](N[C@@H](C)C(=O)N1[C@H](C(=O)O)C[C@@H]2CCCC[C@@H]21)C(=O)OCC | inactive
10 | O=C(CO)[C@@H](O)[C@H](O)[C@@H](O)CO | inactive
11 | C[C@@]12CCC[C@H]1[C@@H]1CC[C@H]3C[C@@H](O)CC[C@]3(C)[C@H]1CC2 | inactive
12 | COC(=O)c1c(Cl)c(Cl)c(C(=O)OC)c(Cl)c1Cl | inactive
13 | C[N+](C)(CCOc1ccccc1)Cc1cccs1 | inactive
14 | CC(C)=CCNc1ncnc2c1ncn2[C@@H]1O[C@H](CO)[C@@H](O)[C@H]1O | 21.1 µM (active)
15 | CCOc1c(N2CCOCC2)cnn(C)c1=O | inactive
16 | CCCC(=O)Nc1ccc(O)c(C(C)=O)c1 | inactive
17 | Cc1[nH]cnc1-c1ccc(Cl)cc1 | inactive
18 | CN1CCC(=C2c3ccccc3CCc3cccnc32)CC1 | inactive
19 | Cc1cc(O)c2c(O)c3c(O)cccc3cc2c1 | inactive
20 | CCOC(=O)O[C@]1(C(=O)OCCl)CC[C@H]2[C@@H]3CCC4=CC(=O)C=C[C@]4(C)[C@H]3[C@@H](O)C[C@@]21C | inactive

Row | Structure (SMILES) | Potency
21 | CCN1CCCC1CN (stereo not given) | inactive
22 | Cc1ccc(C(=O)Oc2ccc(C(O)CNC(C)(C)C)cc2OC(=O)c2ccc(C)cc2)cc1 (stereo not given) | inactive
23 | CO/N=C(/C(=O)N[C@@H]1C(=O)N2C(C(=O)[O-])=C(C[n+]3ccn4ncccc43)CS[C@H]12)c1nsc(N)n1 | inactive
24 | O=C(CCCCCCCCC#CI)Oc1ccccc1 | inactive
25 | CC[N+](CC)(CC)CCOC(=O)C(C1CCCC1)C1CCCC1 | inactive
26 | C/C(=N/NC(=O)c1ccncc1)C(=O)O | inactive
27 | CCCCC(O)/C=C(C)/C=C/C=C/C(=O)N1CCCC1=O (stereo not given) | inactive
28 | CCC(=O)Oc1ccc2c(c1)CC[C@@H]1[C@@H]2CC[C@@]2(C)[C@H]1C[C@@H](OC(=O)CC)[C@@H]2OC(=O)CC | inactive
29 | CSc1ccc(/C=C2/C(C)=C(CC(=O)O)c3cc(F)ccc32)cc1 | inactive
30 | CC(NC(CCc1ccccc1)C(=O)O)C(=O)N1C(=O)N(C)CC1C(=O)O (stereo not given) | inactive
31 | Oc1ccccc1-c1nnco1 | inactive
32 | CN(CC1(C)CCCO1)S(=O)(=O)c1ccc(Cl)c(S(N)(=O)=O)c1 (stereo not given) | inactive
33 | CC(C)CCCC(C)NCCC(C)C (stereo not given) | inactive
34 | COc1cc(/C=C/C(N)=O)cc(OC)c1OC | inactive
35 | O=C1CC[C@H](C(=O)N2CCCCC2)N1 | inactive
36 | CCCCOCCOC(=O)c1cccnc1 | inactive
37 | CCOc1ccc(NS(=O)(=O)c2ccc(N)cc2)nn1 | inactive
38 | Cc1cccc(C)c1NC(=O)c1cc(S(N)(=O)=O)c(Cl)cc1O | inactive
39 | C=CCOc1cc(Cl)ccc1C(=O)NCCN(CC)CC | inactive
40 | O=C(c1ccccc1)c1ccccc1 | inactive
